# Laboratory results reported in PubChem BioAssay (Tox21).
# Inconclusive results are not listed. Where a call stands in place of a potency, no number is given. Activity calls are given as the source filed them. The call rests on the fitted dose curve.
# Molecular target: Muscarinic acetylcholine receptor M1 (Homo sapiens) (UniProt P11229)
# Test: Cholinergic receptor muscarinic 1 (CHRM1) small molecule antagonists, cell-based qHTS assay (AID 1963588); further: nearly all actives have a fitted effect of over 40% in size
# Conditions: CHRM1-CHO antagonist mode, calcium flux fluorescence; series mostly up to 61.5 µM
# Description: National Center for Advancing Translational Sciences [NCATS]
# Division of Preclinical Innovation [DPI]
# U.S. Environmental Protection Agency [EPA]
# National Institutes of Environmental Health Sciences [NIEHS]
# National Toxicology Program [NTP]
# U.S. Food and Drug Administration [FDA]
# The CHRM1 is a muscarinic receptor. This receptor plays a crucial role in learning and memory processes and has long been identified as a promising therapeutic target for the improvement of cognitive decline in Alzheimer's disease (AD). The CHRM1-CHO cell line stably expressing human muscarinic acetylcholine receptor M1 (CHRM1) can be used for screening agonists and antagonists of interactions between CHRM1 and its ligands. The CHRM1-CHO Calcium Flux Assay is a homogeneous fluorescence-based assay for detecting the intracellular calcium level using FDSS kinetic plate reader system.
# Tox21 Assay Protocol Summary:
# CHRM1-CHO cells were dispensed at 1000 cells/3uL/well in 1536-well black-clear bottom plates using a Multidrop Dispenser. After the assay plates were incubated at a 37 C/5% CO2 incubator for 18 h, 3 uL of Dye Loading Buffer was transferred to the assay plate by a Flying Reagent Dispenser. The assay plates were incubated at 37 C for 1h. For antagonist mode, 23 nL of compounds dissolved in DMSO, positive controls or DMSO only was transferred to the assay plate by a pin tool. After 5 min incubation at room temperature, 1.5 uL of acetylcholine at 50nM was added to each well. The fluorescence intensity in the plates was measured using FDSS 7000EX kinetic plate reader for 3 min at 1 sec intervals. Each test compound was measured at 15 concentrations in three independent runs.
# Potency means the concentration at half of the fitted maximal effect.
# Sequence of Muscarinic acetylcholine receptor M1 (Homo sapiens) (P11229 whole entry, looked up): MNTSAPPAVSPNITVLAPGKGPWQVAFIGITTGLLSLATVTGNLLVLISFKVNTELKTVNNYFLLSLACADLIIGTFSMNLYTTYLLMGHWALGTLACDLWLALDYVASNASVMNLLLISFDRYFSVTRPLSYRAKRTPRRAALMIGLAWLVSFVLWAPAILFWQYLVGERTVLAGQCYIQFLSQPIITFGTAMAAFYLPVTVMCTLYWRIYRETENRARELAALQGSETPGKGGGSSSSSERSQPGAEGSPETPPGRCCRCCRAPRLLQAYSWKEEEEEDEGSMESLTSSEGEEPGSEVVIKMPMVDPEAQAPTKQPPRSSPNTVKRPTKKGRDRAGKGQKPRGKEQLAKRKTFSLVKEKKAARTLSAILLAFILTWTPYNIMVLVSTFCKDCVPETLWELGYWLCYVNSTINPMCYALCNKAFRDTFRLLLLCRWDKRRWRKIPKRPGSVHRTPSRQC
row,SMILES,Potency
1,Cc1c(C)c2c(c(C)c1OC(=O)CCC(=O)O)CC[C@@](C)(CCC[C@H](C)CCC[C@H](C)CCCC(C)C)O2,inactive
2,CCCCC/C=C/CC1CC(=O)OC1=O (stereo not given),inactive
3,CN1CN(C)CN(C)C1,inactive
4,N[C@H]1CN(c2c(F)cc3c(=O)c(C(=O)O)cn(C4C[C@H]4F)c3c2Cl)CC12CC2 (stereo not given in full),inactive
5,CCCCCCC1CCCC(=O)O1 (stereo not given),inactive
6,CC(C)=CCOC(=O)c1ccccc1,inactive
7,SCCCCCCCCS,inactive
8,CCOc1cc(OCC)c(C(C)=O)cc1OCC,inactive
9,C=CC(=O)OCC1CCCO1 (stereo not given),inactive
10,O=c1[nH]c(=O)n([C@H]2O[C@H](CO)[C@@H](O)[C@@H]2O)cc1/C=C\Br,inactive
11,CC(C)(C)N,inactive
12,CCC(=O)c1c(O)cc(O)cc1O,inactive
13,ClC1=C(Cl)C1(Cl)Cl,inactive
14,C=C(C)C(=O)OCCN(C)C,inactive
15,COc1ccc(C)cc1[N+](=O)[O-],inactive
16,CN1CCN(C2=Nc3ccccc3Sc3ccc(Cl)cc32)CC1,1.45 µM (active)
17,CN(C)CCc1c[nH]c2ccc(CS(=O)(=O)N3CCCC3)cc12,inactive
18,C=CC(=O)OCCOCC(CC)(COCCOC(=O)C=C)COCCOC(=O)C=C,inactive
19,CCCCc1ccc2c(n1)[C@@H](c1ccc(OC)cc1C[C@H](C)C(=O)O)[C@H](C(=O)O)[C@H]2c1ccc2c(c1)OCO2,inactive
20,CC1CC(C)C(=O)C1=O (stereo not given),inactive

row,SMILES,Potency
1,Cc1ccc(C(=O)c2ccccc2)cc1,inactive
2,C/C=C(\C)C#N,inactive
3,CC(C)COC(=O)COc1cc(Cl)c(Cl)cc1Cl,inactive
4,C#CC(C)(CC)OC(=O)c1ccccc1C(=O)O (stereo not given),inactive
5,O=c1c(O)c(O)c1=O,inactive
6,CC(O)CN(CCCN(C)C)CCCN(C)C (stereo not given),inactive
7,C1=CCC(c2ccccc2)CC1 (stereo not given),inactive
8,CN(C)c1ccc(CCO)cc1,inactive
9,c1ccc(COCc2ccccc2)cc1,inactive
10,CCCCCCCCOS(=O)(=O)O,inactive
11,CCN(Cc1c(F)cccc1Cl)c1c([N+](=O)[O-])cc(C(F)(F)F)cc1[N+](=O)[O-],inactive
12,C=CC(C)(C)O,inactive
13,COc1ccccc1Oc1c(NS(=O)(=O)c2ccc(C(C)(C)C)cc2)nc(-c2ncccn2)nc1OCCO,inactive
14,c1ccc(-c2nn[nH]n2)cc1,inactive
15,N#Cc1ccc(C(=O)O)cc1,inactive
16,N#CSCC(=O)O,inactive
17,O=C(O)c1ccncc1,inactive
18,C=COCC1CCC(CO)CC1 (stereo not given),inactive
19,CC(C)(C)C(=O)CC(=O)C(C)(C)C,inactive
20,O=c1[nH]cnc2ccccc12,inactive
